# Measurements: paper PMC7819943, “Rice protein-binding microarrays: a tool to detect cis-acting elements near promoter regions in rice”
# In all, about 68,000 sequences were measured (“fluorescence intensity (a.u.)”: median about 9,100, highest 2% from about 16,000 on). What follows is part of a selection rich in the highest values, with near analogues and random picks from the rest.
# Target: OsWRKY34 (Oryza sativa, UniProt Q0JBA9 1-250)
# Assay: protein-binding microarray (RPBM); PBS, 2% BSA, 51.3 ng/ul salmon testes DNA, 50 uM zinc acetate, 200 nM TF, 25 C, 1 h; high values mean tight binding
# Details: protein: recombinant; tags: N-terminal polyhistidine and DsRed monomer fusion (pET32a); label: CyDye5-dUTP incorporated in the synthesized complementary strand; 3' TTTTT single-stranded linker to array surface; dsDNA, one strand shown
# How it was run: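 The binding signal is fluorescence intensity per array feature (arbitrary units). Readings came from an Axon 4000B scanner after a washed, 2% BSA-blocked, double-stranded custom Agilent array had been incubated for 1 h at 25 °C with 200 nM protein and 50 µM zinc acetate. The protein was a Ni–NTA-purified transcription factor fused N-terminally to polyhistidine and DsRed, expressed in E. coli BL21-CodonPlus.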
# OsWRKY34, sequence (Q0JBA9 entry or part of it): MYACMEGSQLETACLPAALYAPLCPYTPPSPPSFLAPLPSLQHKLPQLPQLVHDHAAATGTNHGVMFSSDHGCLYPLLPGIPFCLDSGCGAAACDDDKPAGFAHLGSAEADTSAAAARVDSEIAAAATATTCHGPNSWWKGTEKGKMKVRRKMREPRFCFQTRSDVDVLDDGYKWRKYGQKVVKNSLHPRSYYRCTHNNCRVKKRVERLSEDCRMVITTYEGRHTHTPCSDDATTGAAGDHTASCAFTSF
row,Sequence,binding signal
1,GGCCTCCTTCATCACGCCCTGGATCTCACTGACTAAAAACCGGAGTCACCTAGTGCAG,8030 fluorescence intensity (a.u.)
2,GGGGATTTTTTTTTCGGATCCAGAACGATCAGAGAGGGAGCGGAGTCACCTAGTGCAG,9300 fluorescence intensity (a.u.)
3,CGACTTTGTTTTACCATTGTTTTTTTTGTCTTGTTTTAGTCGGAGTCACCTAGTGCAG,10600 fluorescence intensity (a.u.)
4,AGGTGGTGTAGCGCGCGCGGGTGGGGTTGGGTTACGTGGTCGGAGTCACCTAGTGCAG,15600 fluorescence intensity (a.u.)
5,GAGCCCGTACTCATTTCTCGCCAAGTGCACCACTTCACTCCGGAGTCACCTAGTGCAG,10700 fluorescence intensity (a.u.)
6,ACCCAATCTCAATTTGCCCTGTTGCCAACCCTAGTGATGACGGAGTCACCTAGTGCAG,8520 fluorescence intensity (a.u.)
7,GAAAGATTTTCACCGTTTGGGTAGGTTGGGGATGGGATGACGGAGTCACCTAGTGCAG,11400 fluorescence intensity (a.u.)
8,CAAATTATGAGCCTGTTCACTTTGATGCTCTTTTCAACCACGGAGTCACCTAGTGCAG,8320 fluorescence intensity (a.u.)
9,TCTGGTTGATTGATCGATTTGGGGAATTGGGGATCTAGCTCGGAGTCACCTAGTGCAG,12000 fluorescence intensity (a.u.)
10,GTGTGTAGTGGTGTTTGTGCGCGGCCTCTAATATCATGTACGGAGTCACCTAGTGCAG,11600 fluorescence intensity (a.u.)
11,GGGTGAGTAATATCTGGTTTTTGGGTTTAGGGCGGTAATTCGGAGTCACCTAGTGCAG,17700 fluorescence intensity (a.u.)
12,CGGGTAGGGTGGGGTGGGGCGGGGTGGGGTTGGCGGCGACCGGAGTCACCTAGTGCAG,39500 fluorescence intensity (a.u.)
13,TATTACTTCCTTCGTTTCAAAATGTTTGATACCGTTGACTCGGAGTCACCTAGTGCAG,12000 fluorescence intensity (a.u.)
14,TACTACCTCCGTTTTTAATAGATGACGCCGTTGACTTTTTCGGAGTCACCTAGTGCAG,23700 fluorescence intensity (a.u.)
15,GCAGTTTAACTTTGACCAAAGTCAAAATATTTTATAATTTCGGAGTCACCTAGTGCAG,8930 fluorescence intensity (a.u.)
16,CCGGTGATGTTTTTATTTTTCTTCCGGTTCTTTTTCTCAACGGAGTCACCTAGTGCAG,12300 fluorescence intensity (a.u.)
17,CTCACCGCGCCGCTCACCTCCTCAAGACCACCACCCACCACGGAGTCACCTAGTGCAG,9730 fluorescence intensity (a.u.)
18,GCCGAGCCCCATCTTCTGCTGCGACCCCGTAGCGCTCAACCGGAGTCACCTAGTGCAG,9240 fluorescence intensity (a.u.)
19,TTCTTTTTTTGTGGGGAGAGGCGGGCTGTTTTTTTCTTGCCGGAGTCACCTAGTGCAG,15900 fluorescence intensity (a.u.)
20,CACGAAGCCAGTCTAACCGCCATGTGTGGGCTTGTTTGACCGGAGTCACCTAGTGCAG,8700 fluorescence intensity (a.u.)
21,GGGGCGCCGCCGTTCGTCCTGCTGCTTCCGCCGCATCCTGCGGAGTCACCTAGTGCAG,9650 fluorescence intensity (a.u.)

row,Sequence,binding signal
1,ACCACTCCACGCGCCTATATCACCACACGTCACGCTTCCACGGAGTCACCTAGTGCAG,16700 fluorescence intensity (a.u.)
2,CATGTCACTATACTATTATATCCTATTATATCCTATAATACGGAGTCACCTAGTGCAG,8100 fluorescence intensity (a.u.)
3,TAGCTCGGATTCTGCCCCTAATCCCGCCGTCCGCCTCCGCCGGAGTCACCTAGTGCAG,8490 fluorescence intensity (a.u.)
4,TAACCAGAGTAAATTTTTGGCCAACTTAAGTGCTTTCATACGGAGTCACCTAGTGCAG,9070 fluorescence intensity (a.u.)
5,GCTGCTGCTGCCGCCCGGCCGCCACCCGTGACCCGCGCCACGGAGTCACCTAGTGCAG,8860 fluorescence intensity (a.u.)
6,TACCTGTTTGTTTTTAAGTTCAGATATTATATTACGTAACCGGAGTCACCTAGTGCAG,8930 fluorescence intensity (a.u.)
7,CTATATATTTACCCACTGTATACCTCTGTCATGAAAGCATCGGAGTCACCTAGTGCAG,11500 fluorescence intensity (a.u.)
8,CTTCCTTCCTAACGTATCGCCCACATTCCTCCACGTCTCCCGGAGTCACCTAGTGCAG,8980 fluorescence intensity (a.u.)
9,ACTTGTTTTACGTTCGGCTAATTAGCTGTTTGACCGTTTCCGGAGTCACCTAGTGCAG,15300 fluorescence intensity (a.u.)
10,AGTGTCTTTGACTTTTTGTTTGTAACGTTTGACCATTCGTCGGAGTCACCTAGTGCAG,21900 fluorescence intensity (a.u.)
11,CTCCATCCGTTTTAAAATGTTTGACACCGTTGACTTTTTACGGAGTCACCTAGTGCAG,27300 fluorescence intensity (a.u.)
12,TTGGGGTTCGTGGGGTCGAGAGGAAGGTGCGTGATCATACCGGAGTCACCTAGTGCAG,11500 fluorescence intensity (a.u.)
13,TCAAACGATGCCATTCACCACGTGCCACTTTATATCAAACCGGAGTCACCTAGTGCAG,11700 fluorescence intensity (a.u.)
14,TTTAGACTTCTTCCAACTGGAATGCGTTTGACCCTAACCACGGAGTCACCTAGTGCAG,8180 fluorescence intensity (a.u.)
15,TTTCTCACTGTTATATTGTCTAATATCATCTTTCTCTTTTCGGAGTCACCTAGTGCAG,9880 fluorescence intensity (a.u.)
16,CAGCCCGCCGCCCCGCCCCGCCCCGCCGCAGGTCATTGACCGGAGTCACCTAGTGCAG,16400 fluorescence intensity (a.u.)
17,GAGCTCCTGTTGGTCGGGGACGTTTCGCGTTGGTTCCTCTCGGAGTCACCTAGTGCAG,12000 fluorescence intensity (a.u.)
18,CTCCGGTGGGTCGGGTCTGGGCGGGGTGCGCGTGGGGATGCGGAGTCACCTAGTGCAG,18200 fluorescence intensity (a.u.)
19,CCCACCTCGCTGTCGTTTCTTCCTCTGGCTGGTCGCGTTGCGGAGTCACCTAGTGCAG,12700 fluorescence intensity (a.u.)
20,ATGCGTGCGCTCAGCCCATTCTGCTTGTATTTTCAGTACACGGAGTCACCTAGTGCAG,11300 fluorescence intensity (a.u.)
21,GGTTGACCGTAGTCAACTCGCCACGTTGACTAGAACCGAGCGGAGTCACCTAGTGCAG,17900 fluorescence intensity (a.u.)
